An excerpt weighted towards active compounds, which were near 7.3% of everything screened.
IP6K1 inh – IP6K1 kinase inhibition | activity change, % (series mostly up to about 58 µM) | Q92551 | IP6K1 kinase, ADP-Glo luminescence, 2 h; active compounds read low | 140,000 compounds, 0.81% hits; in the data active = activity change below about -25%
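ADP-Glo luminescence measures ADP made by human IP6K1 during a 2 h RT reaction with ATP/IP6 (mix at 1.3 mM/130 uM); top library doses 57.5 and 19.1 uM final.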
3T3 cytotox – cytotoxic compounds in NIH 3T3 cells; NIH 3T3 viability, CellTiter-Glo ATP luminescence, 48-72 h; Potency, µM (doses to about 96.7 µM), for inactives: top-dose activity change, negative = cytotoxicity, usual class: inhibitors; 94,000 compounds, 4.3% hits; note: potency is the fitted concentration of half-maximal effect; nearly all actives have a fitted effect of over 55% in size
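Cytotoxicity was measured by CellTiter-Glo ATP luminescence after 48 or 72 h compound exposure at 37 °C. Mouse NIH 3T3 fibroblasts were seeded at 400 cells/well and dosed by 23 nL pin transfer.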
SNCA expr inhib – SNCA gene expression inhibition. HEK-293 SNCA-luciferase knock-in, luminescence, 24 h. Potency, µM (highest dose often 57.2 µM), inactives show at the highest dose activity change, negative = inhibition, actives largely listed as inhibitors. 140,000 compounds, 0.17% hits. AID 1671194;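 note: potency is the fitted concentration of half-maximal effect; plate controls were DMSO cells for no effect and cell-free wells for full effect; nearly all actives have a fitted effect of over 45% in size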
HEK293 viab – cell viability loss counter-screen; AID 1671193; HEK-293-SNCA-luc viability, GF-AFC fluorescence, 24 h; Potency, µM (titrated, usually from 57.1 µM), for the others: top-dose activity change, negative = cytotoxicity, usual class: cytotoxic; 150,000 compounds, 0.12% hits;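 note: potency is the fitted concentration of half-maximal effect; 0% = DMSO-treated cells and -100% = medium-only wells without cells; nearly all actives have a fitted effect of over 30% in size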
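Cytotoxicity counterscreen: after 24 h compound treatment of genome-edited SNCA-luciferase HEK-293 cells, live-cell protease substrate GF-AFC read by fluorescence after 30 min; activity scaled between DMSO (0%) and medium-only (-100%), curves Hill-fitted.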
HEK cytotox – cytotoxic compounds in HEK 293 cells. AID 1345083. HEK 293 viability, ATP luminescence (CellTiter-Glo), 48-72 h. Potency, µM (top dose mostly 115 µM), for the others: top-dose activity change, negative = cytotoxicity, most hits filed as inhibitors. 94,000 compounds, 6.6% hits; note: potency is the fitted concentration of half-maximal effect; nearly all actives have a fitted effect of over 60% in size
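HEK 293 seeded at 250 cells/well receive compound via pintool. After 48 or 72 hr at 37 degree Celsius, 5% CO2 and 95% humidity, CellTiter-Glo is dispensed and luminescence read following 10 min at room temperature.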
Luciferase inh – inhibitors of firefly (Photinus pyralis) luciferase | P08659 | purified P. pyralis luciferase, luminescence, biochemical | Potency, µM (top dose mostly 115 µM), most hits filed as inhibitors | 76,000 compounds, 2.5% hits | AID 1347043; note: potency is the fitted concentration of half-maximal effect; nearly all actives have a fitted effect of over 65% in size
Target sequence (P08659 whole entry, looked up): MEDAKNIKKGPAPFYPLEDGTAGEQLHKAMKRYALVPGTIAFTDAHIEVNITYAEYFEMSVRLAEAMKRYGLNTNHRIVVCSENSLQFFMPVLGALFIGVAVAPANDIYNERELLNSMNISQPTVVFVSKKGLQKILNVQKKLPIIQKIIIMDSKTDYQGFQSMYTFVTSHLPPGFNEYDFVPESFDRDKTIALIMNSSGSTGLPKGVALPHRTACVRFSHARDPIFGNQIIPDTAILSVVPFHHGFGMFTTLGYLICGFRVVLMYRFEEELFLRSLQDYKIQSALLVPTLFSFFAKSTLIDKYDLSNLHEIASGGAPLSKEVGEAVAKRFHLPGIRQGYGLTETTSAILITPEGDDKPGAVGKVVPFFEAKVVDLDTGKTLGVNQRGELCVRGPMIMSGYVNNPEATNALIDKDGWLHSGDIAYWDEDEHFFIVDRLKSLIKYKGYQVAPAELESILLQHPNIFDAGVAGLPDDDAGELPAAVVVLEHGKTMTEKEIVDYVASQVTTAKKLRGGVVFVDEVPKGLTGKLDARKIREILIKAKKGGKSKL
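Cell-free enzyme assay, 10nM P. pyralis luciferase, luciferin and ATP each at 10uM. Inhibition profiled over a 6-point titration, read as luminescence.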
An asterisk follows results filed as active; i = inactive; ? = inconclusive; nt = no result given; [ ] = another dose, or the depositor's remark. Unless noted, calls come from the whole dose curve; as a rule, active = well fitted curve in the direction sought with a large enough effect; inconclusive = small, poorly fitted or top-dose-only effect, or another doubt; inactive = no such curve, though single readings can be large; an effect the other way counts as inactive or inconclusive. Unless noted, % is set by controls: 0 for no effect and ±100 for the full control effect.

SMILES	IP6K1 inh	3T3 cytotox	SNCA expr inhib	HEK293 viab	HEK cytotox	Luciferase inh
CN(Cc1ccc(-c2ccccc2)cc1)C(=O)c1ccc(C(F)(F)F)cc1	-5.7	?	-14.7%	-3.9%	?	i
O=C(NC1CC1)C1CCCN(Cc2cccc(-c3ccc(F)cc3F)c2)C1 (configuration not stated)	7.4	?	-1.0%	-0.5%	39.8µM*	nt
COc1ccc(-c2noc(-c3nnn4c3COC(c3ccc(F)cc3)C4)n2)c(OC)c1 (configuration not stated)	0.9	2.4%	11.7%	2.9%	-0.5%	i
O=C(O)CCC(=O)N1Cc2[nH]cnc2C[C@H]1c1nc(-c2ccc(Cl)cc2)no1	-0.7	i	?	-2.2%[87.6 µM]	4.3%[172 µM]	70.8µM*
Clc1ccc(CNC2(Cc3cc(COc4ccccc4)on3)COC2)cc1	-0.6	?	-15.1%[87.6 µM]	-1.9%[87.6 µM]	79.4µM*	i
Cc1ccc(C(=O)N2CCCC3(C2)C(=NC2CCCC2)NC(=O)N3c2cc(F)cc(F)c2)cc1 (configuration not stated)	-12.3	3.8%	20.4%	-5.4%	i	nt
COc1ccc(-c2cc(C(=O)NCc3c(C)cc(C)[nH]c3=O)c3c(c2)N(C)CCO3)cn1	-20.4	?	22.5%[87.6 µM]	-7.5%[87.6 µM]	?	i
COc1ccccc1Cc1nccc(C2(c3ccccc3Cl)CCNCC2)n1	-12.9	22.4µM*	2.5%	-16.2%	?	i
COc1ccc(C(=O)N2CCC(CCn3c(C)cnc3-c3cccnc3)CC2)cc1	7.1	?	10.2%	-1.6%	-29.7%	nt
CCn1nccc1C(=O)N1CCC2(CC1)CC(OCCOC)CCO2 (configuration not stated)	8.3	-3.7%	-22.2%	7.7%[12.5 µM]	5.1%	i
Clc1ccccc1C1(c2ccnc(CC3CC3)n2)CCNCC1	-6.4	79.4µM*	?	-20.1%	?	i
C=CCNC(=O)N[C@H]1CO[C@H]2[C@@H]1OC[C@@H]2Nc1nccc(-c2ccc(OC)cc2)n1	-6.1	?	?	-5.3%[87.6 µM]	89.1µM*	i
CC1=C[C@@H](CN2CCN(c3ncccn3)CC2)[C@H](C(C)C)C[C@H]1Cc1nnc(-c2ccc(N(C)C)cc2)o1	14.7	?	?	?	28.2µM*	i
CCc1nc2c(c(-c3ccc(Cl)cc3)n1)CN(Cc1ccc(OC(F)(F)F)cc1)CC2	-9.3	25.1µM*	?	-6.8%	?	i
CC(=O)NC1CCN(c2nc(-c3cccnc3)nc3c2cnn3C)C1 (configuration not stated)	3.5	?	9.3%	-3.8%	?	i
CCn1cc(-c2cc3c(cn2)CN(Cc2cccnc2)CCN3)cn1	-12.6	1.9%[138 µM]	141.9%[87.6 µM]	-2.0%[87.6 µM]	?	63.1µM*
COc1ccc(F)cc1-c1ccc(CN2CCCCC2C(=O)N2CCN(c3ncccn3)CC2)cc1 (configuration not stated)	-7.4	?	nt	nt	44.7µM*	nt
CC1=C[C@@H](CN2CCC(CO)CC2)[C@H](C(C)C)C[C@H]1Cc1nnc(-c2ccncc2)o1	1.5	-25.7%[138 µM]	-0.3%[87.6 µM]	-5.7%[87.6 µM]	-21.2%[172 µM]	i
CCc1[nH]c2ccc(CNC(=O)C3CC(=O)Nc4ccccc43)cc2c1C (configuration not stated)	-3.9	?	22.7%	1.8%	?	17.8µM*
CCOCCCNC(=O)C1CCCCN1Cc1ccc(-c2ccccc2OC)cc1 (configuration not stated)	11.9	?	nt	nt	?	nt
CNC(=O)[C@@H](C1CC1)N1CCC[C@H]1C(=O)NCc1ccccc1	4.1	2.1%[138 µM]	14.4%[87.6 µM]	1.7%[87.6 µM]	0.7%[172 µM]	i
CN1[C@@H](CCC(=O)NCc2cccs2)CNC(=O)[C@@H]2[C@H]1CCN2Cc1ccc(O)cc1	-0.3	-1.2%[174 µM]	1.7%[87.6 µM]	-1.5%[87.6 µM]	?	i
COC(=O)[C@@H]1Cc2c([nH]c3ccccc23)[C@H]2C[C@@H](NCCNC(C)=O)C[C@@H](c3ccc(C)cc3)N21	-11.0	28.2µM*	-14.2%	2.3%	28.2µM*	i
O=C(c1ccc(C(F)(F)F)cc1)N1CCc2nc(C3CC3)nc(-c3ccc(Cl)cc3)c2CC1	-1.4	?	-9.5%	-13.5%	28.2µM*	i
O=C(CN1C(=O)NC2(CCOCC2)C1=O)Nc1ccc2c(c1)OCCO2	19.5	1.1%	51.1%	?	1.9%	44.7µM*
SMILES	IP6K1 inh	3T3 cytotox	SNCA expr inhib	HEK293 viab	HEK cytotox	Luciferase inh
CCN1CCN(CCNC(=O)c2cc(-c3ccc(Cl)cc3)cn2C)CC1	-6.7	?	1.1%	?	25.1µM*	i
O=C1Nc2ccccc2C12CN(Cc1ccccc1)C2	-14.7	?	-23.6%[87.6 µM]	-1.3%[87.6 µM]	?	nt
O=C(Nc1ccc(Oc2ccccc2)cc1)N[C@H]1CO[C@H]2[C@@H]1OC[C@@H]2n1nnnc1Oc1ccc(-n2cncn2)cc1	-8.0	?	?	-5.3%	25.1µM*	i
c1cnc(N2CCOCC2)c(CNCc2ccc(C3CCCCO3)o2)c1 (configuration not stated)	3.3	-25.8%	?	-6.5%	-22.0%	i
O=C(Nc1ccc(Cl)cc1)N1Cc2[nH]cnc2C[C@H]1c1nc(-c2ccc3ccccc3c2)no1	-0.3	?	66.2%	-20.2%	?	31.6µM*
Cn1nccc1C(=O)N1CCC2(CC1)OC(=O)N(Cc1ccccc1)C2(C)c1cccnc1 (configuration not stated)	-11.6	28.2µM*	4.0%	-1.8%	i	i
CCc1nc2c(c(-c3ccc(Cl)cc3)n1)CN(Cc1ccccc1)CC2	8.6	10µM*	?	-1.3%	17.8µM*	i
CNC(=O)c1cc(C)nc2onc(C3CCCN3[S+](=O)([O-])c3ccc(C)cc3)c12 (configuration not stated)	-4.3	-25.4%	nt	nt	-1.6%	nt
COC1CCN(C(=O)c2ccnc(-c3nnc4ccc(Nc5ccccc5)nn34)c2)CC1	-10.7	?	-10.7%[87.6 µM]	-6.4%[87.6 µM]	89.1µM*	i
Clc1ccccc1CNC1(Cc2cc(-c3ccccc3)on2)COC1	-8.6	?	-12.1%[87.6 µM]	8.6%[87.6 µM]	112µM*	i
O=C(c1ccccc1Cl)N1CCN(c2nccc(Nc3ccccc3F)n2)CC1	-4.1	?	-3.3%	-4.5%[12.5 µM]	?	nt
COc1ccc(C(=O)N2CCC(N3C(=O)c4c(c(C)nn4-c4ccccc4)C3C3CC3)C2)cc1 (configuration not stated)	-6.8	?	nt	nt	44.7µM*	nt
Cc1ccc(-c2cc(C(=O)NCc3ccc4c(c3)OCO4)c3cnn(C)c3n2)c(C)c1	11.4	?	-4.3%	8.1%	?	nt
COc1cc(OC)cc(C(=O)N2CCCC(n3cc(-c4nc(-c5ccccc5)no4)nn3)C2)c1 (configuration not stated)	0.0	?	0.0%	?	?	i
O=C(Nc1cccc(C(F)(F)F)c1)O[C@@H]1CO[C@H]2[C@@H]1OC[C@@H]2NC(=S)NC1CCCCC1	2.4	?	-6.4%	-4.4%	?	i
